This experiment addresses SUMO-conjugating enzyme UBC9 (Homo sapiens) (UniProt P63279). Briefly: blockers of SAE1/SAE2–UBC9 SUMO transfer – biochemical, HTRF, uHTS, primary screen (AID 2006). The settings on record: HTRF SUMOylation assay, SAE1/SAE2 + UBC9, in vitro, at 35 µM, stronger effect = higher value.

Out of some 290,000 compounds screened, about 1,000 (0.34%) were called active. No stated cut-off is given here; in the data, active means inhibition above about 50% (passing the limit was not always enough); inconclusive means no clear call, values can overlap the other calls. The full list was thinned out, with actives kept by preference.

Chain of SUMO-conjugating enzyme UBC9 (Homo sapiens) (P63279 whole entry, looked up): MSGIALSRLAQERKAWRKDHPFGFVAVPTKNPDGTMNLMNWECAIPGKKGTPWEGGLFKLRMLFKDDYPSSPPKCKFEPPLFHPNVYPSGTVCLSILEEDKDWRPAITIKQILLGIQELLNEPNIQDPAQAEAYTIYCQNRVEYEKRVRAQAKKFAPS

Consider `CC(C)(C)c1ccc(C(=O)NCCn2c(N)c(C#N)c3nc4ccccc4nc32)cc1`, for which the inhibition was 27.7% (inactive).

For `CCOc1ccc(OCc2ccc(C(=O)N(C)c3ccccc3)o2)cc1`, the inhibition was 5% (inactive).

For the compound `O=C(O)c1cccc(S(=O)(=O)Nc2ccc(O)cc2Sc2nc3ccccc3s2)c1`, the inhibition is -14.5% (inactive).

Turning to `Cc1cc2nc3c(=O)n(Cc4ccccc4)c(=O)[nH]c3nc2cc1N`, the inhibition is 51.4% (active).

With `CCOC(=O)C1=C(c2ccc(OC)cc2)C(=O)c2ccccc2C1=O`, the inhibition was 5.9% (inactive).

Turning to `O=C(O)C1CCCCC1C(=O)N1CCN(S(=O)(=O)c2ccc(F)cc2)CC1` (centres undefined), the inhibition was 9.5% (inactive).

Regarding `Cc1ccc(CNC(=O)Cc2cn(C)c3ccccc23)cc1`, the inhibition is -1.9% (inactive).

For the compound `CCCCNC(=O)N(O)C1N(/N=C/c2ccc(N(C)C)cc2)C(=S)SC1(C)C` (centres undefined), the inhibition is 6.7% (inactive).

On to `O=C1/C(=C/c2coc3ccc(O)cc3c2=O)SC(=S)N1c1ccccc1`, for which the inhibition is 57% (active). Further, the inhibition (average of repeat tests) was determined as 34.2%.

With `O=c1[nH]c2c(c(=O)n1Cc1ccccc1)CCC2`, the inhibition was 14.7% (inactive).

On to `CC(=O)Nc1cc2ccc(OC(C)=O)cc2oc1=O`, for which the inhibition was 43.7% (inactive).

`Cc1ccc(C)c(NC(=O)NNC(=O)c2ccc3ccccc3c2O)c1`: the inhibition was 4.2% (inactive).

Take `COc1ccc(Cc2n[nH]c(=S)n2NC(=O)Nc2ccc(C)cc2)cc1`: the inhibition is 68.1% (active). In addition, the inhibition (average of repeat tests) stood at 49.6%.

Take `CCC(=O)Nc1nnc(S(=O)(=O)N(CC(C)C)c2ccccc2)s1`: the inhibition is -0.8% (inactive).

Turning to `Cc1cccc(C)c1N1C(=O)CN(Cc2ccccc2)C1=S`, the inhibition is 3.1% (inactive).

`CC(O)c1ccc(OCCN(C)c2ccccn2)cc1` (centres undefined): the inhibition is 20.8% (inactive).

On to `COCC(C)OC(=O)c1c(N)n(CCCN2CCOCC2)c2nc3ccccc3nc12` (centres undefined), for which the inhibition was 48.2% (inactive).

Turning to `Cc1ccc(OCc2n[nH]c(=S)n2-c2ccc(C)cc2)cc1`, the inhibition was 3.7% (inactive).

For `CCOC(=O)N1CC=C2C(C#N)=C(N)C(C#N)(C#N)[C@H](c3cccs3)[C@H]2C1`, the inhibition was -13.8% (inactive).

As to `O=C(CN1CCC(NC(=O)C2CC2)CC1)Nc1ccccc1[N+](=O)[O-]`, the inhibition was 2.3% (inactive).

Turning to `O=C(N/C(=C/c1ccc(Cl)cc1)C(=O)N1CCCCC1)c1ccco1`, the inhibition was 22% (inactive).

For `CC(C)(C)C(=O)Nc1ccc(-c2cn3cccnc3n2)cc1`, the inhibition was 37.2% (inactive).

For the compound `Cc1cc(OC(C)C(=O)NC2CC(C)(C)NC(C)(C)C2)c2c(C)cc(=O)oc2c1` (centres undefined), the inhibition was 33.5% (inactive).

Take `CC1CCCCC1NC(=O)CSc1nnc(-c2ccncc2)n1CCCN(C)C` (centres undefined): the inhibition was 8.9% (inactive).

Turning to `CN1C(=O)/C(=C/c2ccco2)SC1=Nc1cccc(C(=O)O)c1`, the inhibition is 52.8% (active).

As for `CN1CCN(c2ccc(S(=O)(=O)Nc3ccccc3)cc2[N+](=O)[O-])CC1`, the inhibition was 21.3% (inactive).

For `COc1ccc(OC)c(NC(=O)Cc2cccs2)c1`, the inhibition was 8% (inactive).

`O=C(Nc1ccccc1N1CCCC1)c1ccc2ccccc2c1`: the inhibition was 1.5% (inactive).

Turning to `CN(C)[C@@H]1C(=O)C(C(N)=O)=C(O)[C@@]2(O)C(=O)C3=C(O)c4c(O)ccc(Cl)c4[C@@H](O)[C@H]3C[C@@H]12`, the inhibition was 62.8% (active).

As for `CCOC(=O)c1c(-c2ccccc2)oc2cc(Br)c(O)c(C=O)c12`, the inhibition is -19% (inactive).

For `CCOC(=O)c1ccc[n+](CC(=O)Nc2ccccc2OC(F)F)c1`, the inhibition is -3.9% (inactive).

Regarding `Cc1ccc(N=C2NC(=O)/C(=C/C=C/c3ccco3)S2)cc1C`, the inhibition was 54.8% (active).

Regarding `COC(=O)CNC(=O)c1cc(-c2ccncc2)nc2ccccc12`, the inhibition was 0.8% (inactive).

Regarding `COc1cc(N/C=C2\CC(=O)NC(C)=C2C#N)cc(OC)c1OC`, the inhibition was 51.7% (active).

On to `Cc1ccc(S(=O)(=O)c2c(N)n(C)c3nc4ccccc4nc23)cc1`, for which the inhibition is 18.6% (inactive).

As for `CC1CCN(S(=O)(=O)c2ccc3c(c2)n(C)c(=O)n3C)CC1`, the inhibition is 6.7% (inactive).

As to `COC(=O)c1nc2n(n1)C(c1ccc([N+](=O)[O-])cc1)C(C(=O)Nc1ccc(Cl)cc1)=C(C)N2` (centres undefined), the inhibition was 56.7% (active). Besides, under “average of repeat tests”, the inhibition stood at 44.5%.

As for `O=C(Nc1ccc(S(=O)(=O)Nc2nccs2)cc1)c1cc(-c2ccncc2)nc2ccccc12`, the inhibition is 50% (active).

On to `CCCCCCNS(=O)(=O)c1ccccc1Br`, for which the inhibition is 21.7% (inactive).

Regarding `Brc1ccccc1C1Nc2cccc3cccc(c23)N1`, the inhibition is 69.7% (active).

Consider `CC(=O)N1CCC(N(C(=O)Nc2ccc(Cl)cc2)C(C)C)CC1`, for which the inhibition was 13.1% (inactive).

For `CCCCCC(=O)Nc1ccc(S(=O)(=O)Nc2ccc(Cl)nn2)cc1`, the inhibition is 2.3% (inactive).

With `O=C(CN1CCN(C(=S)NC2CCCC2)CC1)Nc1ccc(Oc2ccccc2)cc1`, the inhibition was -21.3% (inactive).

As to `Cc1ccc(NS(=O)(=O)c2ccc(-c3coc(C)n3)cc2)c(C)c1`, the inhibition was -8.6% (inactive).

Consider `CC(C)[C@H](NC(=O)OCc1ccccc1)C(=O)OCc1ccccc1`, for which the inhibition is -16.4% (inactive).

As to `CC1CCCCC1NC(=O)CO/N=C/c1ccc(OC(F)F)cc1` (centres undefined), the inhibition is -15.8% (inactive).

Take `Cc1cnc(C(=O)N2CCCC(N3CCN(c4ccccc4F)CC3)C2)cn1` (centres undefined): the inhibition was 5.2% (inactive).

For the compound `COc1cc(C2C(C(=O)Nc3ccc(F)cc3)=C(C)Nc3nc(CCCO)nn32)cc(OC)c1OC` (centres undefined), the inhibition was 11.3% (inactive).

Turning to `O=C(CNC(=O)c1ccc(F)cc1)c1ccccc1`, the inhibition is -1.3% (inactive).

As to `O=C(Nc1ccc2nccnc2c1)c1ccco1`, the inhibition was 28.4% (inactive).

For `COC(=O)COc1ccc2c(c1C)O/C(=C\c1ccco1)C2=O`, the inhibition was 16.9% (inactive).

Take `COc1ccc(CN2CCOC2=O)cc1OC`: the inhibition is -0.8% (inactive).

Turning to `Oc1ccc(C2Nc3cccc4cccc(c34)N2)cc1`, the inhibition was 31.7% (inactive).

On to `O=C(c1cccnc1)N1CCN(S(=O)(=O)c2cccs2)CC1`, for which the inhibition was -2% (inactive).

Take `Cc1ccc(N2NC(=O)/C(=C/C=C/c3ccco3)C2=O)cc1C`: the inhibition was -18.1% (inactive).

For `CCc1nccn1CCC(=O)N1CCCC(N2CCN(c3ccccc3F)CC2)C1` (centres undefined), the inhibition is 4.2% (inactive).

Take `Cc1ccccc1N1CCN(C2CCCN(C(=O)c3cn4c(C)cccc4n3)C2)CC1` (centres undefined): the inhibition was -1.6% (inactive).

Consider `CC(=O)N1CCN(CC(=O)Nc2ccc(C)c(F)c2)CC1`, for which the inhibition was 6% (inactive).

As for `O=C(COC(=O)c1cccs1)Nc1ccccc1Cl`, the inhibition was -14.2% (inactive).

`Cc1ccnc(NS(=O)(=O)c2ccc(NC(=O)c3oc4ccc(F)cc4c3C)cc2)n1`: the inhibition was 15.4% (inactive).

In the case of `CC1CCCCN1C(=O)CCS(=O)(=O)Cc1ccccc1` (centres undefined), the inhibition is 18.6% (inactive).

With `COc1ccc2c(C)c(CCC(=O)NC3CC3)c(=O)oc2c1C`, the inhibition is 15.9% (inactive).

Take `CCOC(=O)c1c(-c2ccccc2)oc2cc(Br)c(O)cc12`: the inhibition is 6.4% (inactive).

For `CC(C)c1nc(CNC(=O)CC2C(=O)NCCN2Cc2cccc(F)c2F)cs1` (centres undefined), the inhibition was -7.6% (inactive).

For the compound `Cc1sc2ncn(CC(=O)NCCN(C)C)c(=O)c2c1S(=O)(=O)N1CCC(C)CC1`, the inhibition was -5.2% (inactive).

As for `O=[N+]([O-])c1c(NCCO)cc(Sc2nc3ccccc3s2)c2nonc12`, the inhibition was 90.1% (active).

In the case of `Cc1nc2c(c(=O)n1Cc1ccco1)c1nc3ccccc3nc1n2Cc1ccccc1`, the inhibition was 31.7% (inactive).

`Cc1ccc2nc(-c3ccncc3)cc(C(=O)Nc3ccncc3)c2c1`: the inhibition is -4.4% (inactive).

Take `COC(=O)c1cccc(C(=O)N2CCC(CCC(=O)NCc3ccc(F)cc3)CC2)c1`: the inhibition was 7.8% (inactive).

In the case of `CC(C)c1ccc2c(c1)c(SC(C)(C)C)c(CC(C)(C)C(=O)O)n2Cc1ccc(Cl)cc1`, the inhibition is 52.2% (active).

As for `CCCC(=O)Nc1cccc(-c2cn3ccsc3n2)c1`, the inhibition is -25.1% (inactive).

Take `CC(=O)Nc1ccc(-c2cn3cccnc3n2)cc1`: the inhibition was 55.4% (active). Further, under “average of repeat tests”, the inhibition was determined as 53.3%.

As for `O=c1c(-c2ccccc2)coc2cc(O)ccc12`, the inhibition was 20.1% (inactive).

In the case of `O=C(N/N=C/c1cc(Cl)cc([N+](=O)[O-])c1O)C(O)(c1ccccc1)c1ccccc1`, the inhibition is -22% (inactive).

For `O=C(Nc1ccc(Br)cc1)c1cc(S(=O)(=O)Nc2ccccn2)ccc1Cl`, the inhibition was 3.5% (inactive).

Consider `CC(C)CN(CC(C)C)C(=O)CN1c2cccc3cccc(c23)S1(=O)=O`, for which the inhibition was 14.7% (inactive).

Regarding `CCc1c(C)nc(N)n2c(SCC(=O)NC3CCCCC3)nnc12`, the inhibition was -11.4% (inactive).

Turning to `O=C1Nc2cc(C(=O)N3CCC(N4CCCCC4)CC3)ccc2S/C1=C\c1ccccc1`, the inhibition was 10.8% (inactive).

Consider `CNC(=S)N/N=C/c1ccc(OCc2ccccc2)c(Br)c1`, for which the inhibition is 11.3% (inactive).

`COc1ccc(CN2CC(C(=O)NCCc3ccc(Cl)cc3)CC2=O)cc1` (centres undefined): the inhibition is 10.3% (inactive).

For the compound `O=C(O)c1ccc(Cn2c(=S)[nH]c3cc(Cl)ccc3c2=O)cc1`, the inhibition is 1.5% (inactive).

For the compound `CC1=C(C(=O)OC2CCCCC2)C(c2cccnc2)n2ncnc2N1` (centres undefined), the inhibition was -7.1% (inactive).

Regarding `CCOC(=O)c1sc2nc(CSc3ccccc3)[nH]c(=O)c2c1C`, the inhibition is 25.9% (inactive).

As to `CC1(C(=O)NCCc2c[nH]c3ccccc23)C=CC2(CCCCC2)N1C(=O)c1ccccc1` (centres undefined), the inhibition is 0.3% (inactive).

Take `CCOC(=O)CN(C(=O)COc1nc(C)cc(C)c1C#N)c1ccc(Cl)cc1`: the inhibition is 16.2% (inactive).

The record behind these values is PubChem BioAssay AID2006 (Sanford-Burnham Center for Chemical Genomics, 2009).
